This excerpt belongs to a sample that is enriched for hits.
HIV RNase H inh-1: blocks HIV-1 RNase H cleavage of RNA/DNA duplex; P04585; inhibition, % at 10 µM; RT-RNase H RNA/DNA duplex cleavage, fluorescence; 1.9% of 65,000 active; in the data active means inhibition above about 50%
HIV RNase H inh-2: confirmation of HIV-1 reverse transcriptase RNase H inhibitors | 39% of 1,000 active | shares compounds with HIV RNase H inh-1 | inhibition, % at 10 µM | Recombinant RT RNase H, fluorescent RNA/DNA duplex cleavage; in the data active means inhibition above about 48%; inconclusive means no clear call, values can overlap the other calls
Numbers stand for hits; – = inactive; ? = inconclusive.

SMILES	HIV RNase H inh-1	others
O=C1CC(c2nc3ccccc3[nH]2)CN1c1cccc(C(F)(F)F)c1 (configuration not stated)	–
CCc1nnc(NC(=O)CSc2nnc(Cc3ccccc3)o2)s1	–
c1coc(-c2nc(-c3ccco3)c(-c3ccco3)nc2-c2ccco2)c1	86	HIV RNase H inh-2=–
Cc1onc(-c2ccccc2Cl)c1C(=O)Nc1ccc(-c2nnc3n2CCCCC3)cc1	–
O=C(c1ccc2c(c1)OCO2)N1CCN(c2ccccc2)CC1	–
COC(=O)C(CCCCNC(=O)OCc1ccccc1)NC(=O)CN (configuration not stated)	–
CCOC(=O)Cc1nnc(NC(=O)COc2ccc(C)cc2)s1	–
O=C(O)C1C2C=CC(O2)C1C(=O)Nc1ccc(S(=O)(=O)Nc2ccccc2)cc1 (configuration not stated)	58	HIV RNase H inh-2=–
O=c1c2ccccc2sn1-c1cc(S(=O)(=O)N2CCOCC2)ccc1N1CCOCC1	95	HIV RNase H inh-2=61
COc1ccc(C2=NCC(CSc3nnc(-c4ccc5c(c4)OCO5)o3)S2)cc1 (configuration not stated)	–
c1ccc(COc2ccc(CNn3cnnc3)cc2)cc1	–
CCOC(=O)c1sc(NC(=O)CSc2nnc(Cc3ccccc3)o2)c(C#N)c1C	90	HIV RNase H inh-2=54
Cc1ccc2c(CC(=O)O)coc2c1C	–
COc1ccc(S(=O)(=O)Nc2cc(C(C)C)c(O)cc2C)cc1	–
COc1ccc(Cn2nnnc2C(c2ccccc2Cl)N2CCN(C)CC2)cc1 (configuration not stated)	–
CCOC(=O)C1CCN(S(=O)(=O)c2c(C)n[nH]c2C)CC1	–
CCSc1nnc(NC(=O)c2ccccc2)s1	–
N#CC1(c2ccccc2)CCC(=NO)CC1 (configuration not stated)	–
CCCc1nnc(NC(=O)c2c(O)c3cccc4c3n(c2=O)CC4)s1	–
CC1=C(C(=O)NCc2ccccn2)C2(CCC(C)CC2)OC1=O (configuration not stated)	–
C=CCNC(=O)CCCOc1cc(C)ccc1C	–
COc1cccc(NC(=O)CSc2nnc(COc3ccc4c(c3)CCCC4)o2)c1	–
Cc1ccccc1N1C(=O)N(c2cccc(C(F)(F)F)c2)C2CS(=O)(=O)CC21 (configuration not stated)	–
CCOC(=O)c1c(NC(=O)CSc2n[nH]c(N)n2)sc(CC)c1C	–
CC1CC(C)CN(Cc2nc3c(c(=O)n(C)c(=O)n3C)n2Cc2ccccc2Cl)C1 (configuration not stated)	–
Cc1nnc(NC(=O)NC(C)N2C(=O)C3C4C=CC(C4)C3C2=O)s1 (configuration not stated)	55.4	HIV RNase H inh-2=–
COc1ccc(S(=O)(=O)N(C)CC(=O)O)c2ccccc12	–
CCOC(=O)c1sc(NC(=O)CSc2nc(-c3ccco3)cc(C(F)(F)F)n2)c(C#N)c1C	76	HIV RNase H inh-2=?
